The results in this text go back to PubChem BioAssay (NCI).

The structures appear in SMILES notation. This is part of a sample that, as a whole, favours compounds with a hit. Of some 83,000 tested, about 20% had one in any assay.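 Results are percent growth after 48 hours of single-concentration exposure. 100 means growth as in untreated cells, lower positive values show inhibition; negative values down to -100 show cell death.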 Unmarked numbers belong to inactive results. Activity calls are given as the source filed them. The calls were made as follows: active = growth percent below 10; inactive = the rest.

Some test systems named below: HCT-15 colon; HT29 colon; SNB-75 CNS; SNB-19 CNS; U251 CNS; PC-3 prostate; SK-MEL-5 melanoma; UACC-62 melanoma; LOX IMVI melanoma; SK-MEL-28 melanoma; SK-MEL-2 melanoma; EKVX NSCLC; SN12C renal; UO-31 renal; TK-10 renal; ACHN renal; CAKI-1 renal; A498 renal; CCRF-CEM leukemia; MOLT-4 leukemia.
Assay in all cases: NCI-60 one-dose screen, 48 h (100 = growth as untreated, 0 = no growth, -100 = all killed)
Details in all cases: 10 µM unless noted

Consider `Cc1ccc(C)c2c1C(O)(C#Cc1ccccc1)c1ccccc1C2(O)C#Cc1ccccc1` (stereo not drawn), for which the growth in the assay with HCT-15 colon is 27.7%; in the assay on HT29 colon, 38.9%; in the assay on SNB-75 CNS, 48.3%; in the assay on SNB-19 CNS, 70.4%; in the assay on U251 CNS it was 34.3%; with PC-3 prostate, 29.4%. Also, the growth with SK-MEL-5 melanoma was 36.8%; in the assay on UACC-62 melanoma it was 53.4%; with LOX IMVI melanoma, 42.5%; in the assay with SK-MEL-28 melanoma it was 80.4%; in the assay on SK-MEL-2 melanoma, 15.9%; in the assay on EKVX NSCLC it was 38.5%. Further, the growth with SN12C renal is 71.5%; with UO-31 renal it was 19.6%; with TK-10 renal, 58.8%; in the assay with ACHN renal it was 49.7%; with CAKI-1 renal, 71.9%; in the assay with A498 renal, 69.2%. For the same compound, in the assay with CCRF-CEM leukemia, the growth is 27.5%.

For `COc1cc(-c2nc3occn3c2-c2ccnc(NCCCNS(=O)(=O)c3ccccc3)n2)ccc1F`, the growth with HCT-15 colon was 37.5%; with HT29 colon, 16.7%; in the assay with SNB-75 CNS, 102%; with SNB-19 CNS it was 78.2%; in the assay with U251 CNS, 73.4%; with PC-3 prostate it was 22.2%. Further, the growth with SK-MEL-5 melanoma is -22.4% (active); with UACC-62 melanoma it was 4.35% (active); with LOX IMVI melanoma, 31.5%; in the assay on SK-MEL-28 melanoma, 38%; in the assay with SK-MEL-2 melanoma, 34.2%; with EKVX NSCLC, 44.7%. Besides, the growth in the assay with SN12C renal is 44%; with UO-31 renal, 11.5%; in the assay on TK-10 renal, 49.5%; in the assay on ACHN renal it was 37.3%; in the assay with CAKI-1 renal, 29.7%; in the assay on A498 renal, 57.1%. Further, the growth in the assay on CCRF-CEM leukemia was 17.3%.

In the case of `CC[C@]12C=CCN3CC[C@@]4(c5ccc(OC)cc5N(C)[C@H]4[C@@](O)(C(=O)OC)[C@@H]1OC(=O)CCCN1CCOCC1)[C@@H]32`, the growth in the assay with HCT-15 colon was 110%; in the assay on HT29 colon it was 110%; in the assay with SNB-75 CNS, 91.5%; in the assay with SNB-19 CNS, 101%; in the assay with U251 CNS, 101%; with PC-3 prostate it was 105%. Besides, the growth is 103% in the assay on SK-MEL-5 melanoma; 97.6% in the assay on UACC-62 melanoma; 110% in the assay with LOX IMVI melanoma; 109% in the assay on SK-MEL-28 melanoma; 109% in the assay on SK-MEL-2 melanoma; 111% with EKVX NSCLC. Also, the growth was 105% in the assay on SN12C renal; 94.1% with UO-31 renal; 99.8% with TK-10 renal; 110% in the assay on ACHN renal; 94.2% in the assay on CAKI-1 renal; 113% in the assay on A498 renal. Also, the growth with CCRF-CEM leukemia is 107%.

With `CCCCCCCCn1ccc2cc(NC(=O)Cn3cc(CN4CCOCC4)nn3)ccc21`, the growth with HCT-15 colon was 92.4%; with HT29 colon it was 108%; in the assay on SNB-75 CNS it was 100%; in the assay on SNB-19 CNS it was 92.9%; in the assay on U251 CNS it was 88.5%; with PC-3 prostate it was 75.2%. The growth was 86.7% with SK-MEL-5 melanoma; 86.8% with UACC-62 melanoma; 102% in the assay on LOX IMVI melanoma; 99.8% with SK-MEL-28 melanoma; 100% with SK-MEL-2 melanoma; 87.9% in the assay on EKVX NSCLC. Moreover, the growth in the assay with SN12C renal is 100%; in the assay with UO-31 renal, 78.3%; with TK-10 renal, 108%; in the assay on ACHN renal it was 98.5%; in the assay on CAKI-1 renal, 83.9%; in the assay on A498 renal, 99.7%. The figures for the growth in the assay on CCRF-CEM leukemia and in the assay with MOLT-4 leukemia were -31.6% (active) and 35.8%, respectively.

As to `COC(=O)C1=C(C)NC(C)=C(C(=O)OCC(C)C)C1c1ccccc1[N+](=O)[O-]` (stereo not drawn), the growth in the assay with HCT-15 colon is 41%; in the assay on HT29 colon, 87.3%; with SNB-75 CNS, 68.6%; in the assay on SNB-19 CNS, 82.4%; in the assay on U251 CNS, 68.8%; in the assay with PC-3 prostate, 35.8%. Besides, the growth in the assay on SK-MEL-5 melanoma was 38%; with UACC-62 melanoma, 48.7%; in the assay with LOX IMVI melanoma, 42.4%; in the assay with SK-MEL-28 melanoma, 87.1%; with SK-MEL-2 melanoma, 64.8%; in the assay on EKVX NSCLC it was 58.3%. In addition, the growth with SN12C renal was 64.3%; with UO-31 renal it was 28.3%; in the assay on TK-10 renal it was 80.7%; in the assay on ACHN renal it was 26.8%; in the assay on CAKI-1 renal, 21.9%; with A498 renal, 50.4%. The growth with CCRF-CEM leukemia is 7.1% (active).

As for `Cn1cc(-c2nn3cc(-c4ccccc4)nc3s2)c2ccccc21`, the growth was 44.7% in the assay on HCT-15 colon; 44.5% in the assay with HT29 colon; 39.8% in the assay on SNB-75 CNS; 73.4% in the assay with SNB-19 CNS; 77.9% in the assay on U251 CNS; 75.9% in the assay on PC-3 prostate. Further, the growth in the assay with SK-MEL-5 melanoma is 65.5%; in the assay on UACC-62 melanoma, 54%; in the assay on LOX IMVI melanoma, 79.4%; with SK-MEL-28 melanoma, 71.1%; in the assay with SK-MEL-2 melanoma, 79.6%; with EKVX NSCLC, 72.5%. Also, the growth was 78.7% in the assay on SN12C renal; 42.8% in the assay with UO-31 renal; 95.5% in the assay on TK-10 renal; 74.2% in the assay on ACHN renal; 55.3% in the assay with CAKI-1 renal; 85.3% in the assay on A498 renal. Further, the growth in the assay on CCRF-CEM leukemia was 76.4%.

As for `CCCCCCOC(=O)CC1=C(C)/C(=C/c2[nH]c(-c3ccc[nH]3)cc2OC)N=C1C`, the growth with HCT-15 colon was -34.9% (active); with HT29 colon, 1.26% (active); with SNB-75 CNS, -5.75% (active); in the assay on SNB-19 CNS, 12.8%; in the assay with U251 CNS, -68.8% (active); in the assay on PC-3 prostate, -23% (active). The growth was -92.1% (active) with SK-MEL-5 melanoma; -64.5% (active) with UACC-62 melanoma; -82% (active) with LOX IMVI melanoma; -64.9% (active) in the assay on SK-MEL-28 melanoma; -49.5% (active) in the assay on SK-MEL-2 melanoma; -35% (active) in the assay with EKVX NSCLC. Also, the growth with SN12C renal was -63% (active); in the assay on UO-31 renal it was -86.9% (active); in the assay with TK-10 renal it was -24.9% (active); in the assay with ACHN renal, -19.5% (active); in the assay with CAKI-1 renal it was 0.637% (active); in the assay with A498 renal, -49.4% (active). The growth in the assay with CCRF-CEM leukemia was -22.5% (active).

`O=[N+]([O-])/C(=C\c1ccco1)c1ccccc1Cl`: the growth with HCT-15 colon is 67.7%; in the assay with HT29 colon it was 69.7%; in the assay on SNB-75 CNS, 64.8%; with SNB-19 CNS, 79.7%; in the assay on U251 CNS, 72.6%; in the assay with PC-3 prostate, 45.8%. In addition, the growth in the assay with SK-MEL-5 melanoma is 76.7%; in the assay on UACC-62 melanoma, 33.8%; in the assay with LOX IMVI melanoma, 64.2%; in the assay on SK-MEL-28 melanoma, 60.3%; with SK-MEL-2 melanoma it was 60.6%; in the assay on EKVX NSCLC it was 83.1%. For the same compound, the growth in the assay on SN12C renal was 78.4%; with UO-31 renal it was 66.6%; with TK-10 renal it was 82.8%; in the assay with ACHN renal, 81.1%; in the assay with CAKI-1 renal, 67%; with A498 renal it was 41.9%. In addition, the growth in the assay on CCRF-CEM leukemia was 60.5%.
